Source: PubChem BioAssay (NCI)
The panel holds about 83,000 compounds, 20% with a hit somewhere; the sample as a whole holds those more often.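 Percent growth is the endpoint: 0 to 100 indicates growth inhibition (40 means 60% inhibition), 0 means no net growth, and negative values indicate cell death.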 Unmarked numbers belong to inactive results. The source made the active and inactive calls. How the source made its calls: active means growth percent below 10; inactive means the rest.

What follows are compounds tested on MDA-MB-468 breast (assay: NCI-60 one-dose screen, 48 h (100 = growth as untreated, 0 = no growth, -100 = all killed)). Details: 10 µM unless noted.

| SMILES | growth |
| --- | --- |
| [O-][n+]1c2ccccc2[n+]([O-])c2c3ccccc3[nH]c21 | -36.6% (active) |
| COc1cc2c3c(n(CCCN4CCC[C@H]4C(N)=O)c(=O)c2cc1OC)-c1cc2c(cc1C3=O)OCO2 | 11.8% |
| CCN(CC)CCN(CCN(CC)CC)c1ccccc1 | 92% |
